According to PubChem BioAssay (NCI):
This is part of a sample that, as a whole, favours compounds with a hit. Of some 83,000 tested, about 20% had one in any assay.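 Results are percent growth after 48 hours of single-concentration exposure. 100 means growth as in untreated cells, lower positive values show inhibition; negative values down to -100 show cell death.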 Calls of active or inactive are those of the source. How the source made its calls: active means growth percent below 10; inactive means the rest. Where a SMILES comes first, the peptide text is derived from it. [ ]: non-standard residue; d: D form. ξ: configuration not given here. ξD = NC(CC(=O)O)C(=O)O

Legend:
Test in all cases: NCI-60 one-dose screen, 48 h (100 = growth as untreated, 0 = no growth, -100 = all killed)
Details in all cases: 10 µM unless noted
SK-MEL-2 melanoma = system: SK-MEL-2 melanoma
EKVX NSCLC = system: EKVX NSCLC
SN12C renal = system: SN12C renal
TK-10 renal = system: TK-10 renal
ACHN renal = system: ACHN renal
CAKI-1 renal = system: CAKI-1 renal
A498 renal = system: A498 renal
MOLT-4 leukemia = system: MOLT-4 leukemia
CCRF-CEM leukemia = system: CCRF-CEM leukemia
UO-31 renal = system: UO-31 renal

Measured: growth

CC(=O)c1c(O)c(C)c(O)c2c1OC1=CC(=O)C(C(C)=O)C(=O)C12C (stereo not given)
inactive: SK-MEL-2 melanoma 83.7% | EKVX NSCLC 51.9% | SN12C renal 143% | TK-10 renal 103% | ACHN renal 89% | CAKI-1 renal 74.2% | A498 renal 76.3% | MOLT-4 leukemia 71.9%

COc1ccc(NC(=O)/C(=C/N2C(=O)/C(=C/c3ccc(OC)c(OC)c3)NC2=S)C(C)=O)cc1
inactive: SK-MEL-2 melanoma 87.1% | EKVX NSCLC 93.5% | SN12C renal 80.8% | ACHN renal 79.6% | CAKI-1 renal 92.3% | A498 renal 87.6% | CCRF-CEM leukemia 80.3%

Oc1ccc2ccccc2c1N=Nc1nccs1
inactive: SK-MEL-2 melanoma 153% | SN12C renal 34.4% | ACHN renal 10.3% | A498 renal 136%
active: EKVX NSCLC -9.54% | CAKI-1 renal -31.1% | CCRF-CEM leukemia -7.19% | MOLT-4 leukemia -4.26%

NC(=S)N/N=C/c1ncccc1O
active: CCRF-CEM leukemia 1.76% | MOLT-4 leukemia 4.88%
inactive: SK-MEL-2 melanoma 103% | EKVX NSCLC 44.1% | SN12C renal 20.5% | TK-10 renal 71.2% | ACHN renal 10.7% | CAKI-1 renal 15.1%

Cc1cc2nc(CC(=O)c3ccncc3)c(=O)[nH]c2cc1C
inactive: SK-MEL-2 melanoma 115% | EKVX NSCLC 56.1% | SN12C renal 84.7% | TK-10 renal 107% | CAKI-1 renal 82.9% | A498 renal 98.4% | CCRF-CEM leukemia 93.6% | MOLT-4 leukemia 104%

CCC1C[N+]2=C(c3cc(OC)c(OC)cc3CC2)c2c1cc1n2CCc2cc(OC)c(OC)cc2-1 (stereo not given)
inactive: EKVX NSCLC 57.9% | SN12C renal 32.7% | TK-10 renal 82.9% | ACHN renal 96.9% | CAKI-1 renal 87% | A498 renal 75% | CCRF-CEM leukemia 52.1% | MOLT-4 leukemia 41.5%
active: SK-MEL-2 melanoma -1.15%

O=[N+]([O-])c1ccc(N2CCN(Cc3ccccc3)CC2)c2c1no[n+]2[O-]
inactive: SK-MEL-2 melanoma 64.8% | SN12C renal 19.1% | CAKI-1 renal 15.3% | A498 renal 47.6%
active: UO-31 renal -78.1% | TK-10 renal -15.7% | ACHN renal -91.6% | CCRF-CEM leukemia -31.6% | MOLT-4 leukemia -29.8%

Oc1c(C(Nc2ccccc2)c2ccccc2)ccc2cccnc12 (stereo not given)
inactive: SK-MEL-2 melanoma 48% | SN12C renal 54.6% | UO-31 renal 36.9% | TK-10 renal 49.4% | ACHN renal 42.9% | CAKI-1 renal 29.1% | A498 renal 78.7% | CCRF-CEM leukemia 17.7% | MOLT-4 leukemia 21.2%

CCOC(=O)NC(/C=C/c1ccccc1)NC(=O)OCC
inactive: SK-MEL-2 melanoma 104% | SN12C renal 99% | UO-31 renal 91.2% | TK-10 renal 100% | ACHN renal 109% | CAKI-1 renal 94.5% | A498 renal 89.3% | CCRF-CEM leukemia 98.4% | MOLT-4 leukemia 98.7%

O=C(Cc1nc2cc(Cl)c(Cl)cc2nc1CC(=O)c1ccccc1)c1ccccc1
inactive: SK-MEL-2 melanoma 90.2% | EKVX NSCLC 51.4% | SN12C renal 75.4% | TK-10 renal 119% | CAKI-1 renal 68.6% | A498 renal 125% | CCRF-CEM leukemia 27.1% | MOLT-4 leukemia 28.9%

O=C(NOC(=O)c1ccccc1)c1ccccc1
inactive: SK-MEL-2 melanoma 97% | EKVX NSCLC 95.7% | SN12C renal 108% | TK-10 renal 97.8% | ACHN renal 101% | CAKI-1 renal 86.5% | A498 renal 94.6% | CCRF-CEM leukemia 70.6% | MOLT-4 leukemia 93%

Cc1cccc2c(N)c3ccccc3nc12
active: SK-MEL-2 melanoma -28.5% | EKVX NSCLC 1.94% | SN12C renal -9.63% | TK-10 renal -5.29% | ACHN renal -18.6% | CAKI-1 renal -21.9% | A498 renal -46.5% | CCRF-CEM leukemia 6.63% | MOLT-4 leukemia 2.71%

Nc1nc2ncc(CNc3ccc(C(=O)NC(CCC(=O)NC(CCC(=O)NC(CCC(=O)NC(CCC(=O)NC(CCC(=O)O)C(=O)O)C(=O)O)C(=O)O)C(=O)O)C(=O)O)cc3)nc2c(=O)[nH]1 (stereo not given)
inactive: SK-MEL-2 melanoma 118% | EKVX NSCLC 95.9% | SN12C renal 101% | TK-10 renal 119% | ACHN renal 110% | CAKI-1 renal 89.7% | A498 renal 116% | CCRF-CEM leukemia 102% | MOLT-4 leukemia 107%

C1=C(c2ccccc2)c2ccccc2C1
inactive: SK-MEL-2 melanoma 94.4% | EKVX NSCLC 90.5% | UO-31 renal 68.8% | TK-10 renal 119% | CAKI-1 renal 76.4% | A498 renal 68.5% | MOLT-4 leukemia 92.4%

CCCCCC[C@@H](O)C/C=C\CCCCCCCC(=O)OCCOC
inactive: SK-MEL-2 melanoma 97.6% | EKVX NSCLC 79.1% | SN12C renal 98.3% | TK-10 renal 99.1% | ACHN renal 100% | CAKI-1 renal 103% | A498 renal 107% | CCRF-CEM leukemia 94.3% | MOLT-4 leukemia 122%

O=C(Cc1nc2cc(Cl)c(Cl)cc2nc1CC(=O)c1cccnc1)c1cccnc1
inactive: SK-MEL-2 melanoma 113% | EKVX NSCLC 54% | SN12C renal 75% | TK-10 renal 141% | ACHN renal 60.9% | CAKI-1 renal 72.5% | A498 renal 133% | CCRF-CEM leukemia 31.4% | MOLT-4 leukemia 38.8%

Cc1c(O)ccc(SC#N)c1C
inactive: SK-MEL-2 melanoma 103% | EKVX NSCLC 121% | SN12C renal 95.3% | TK-10 renal 107% | ACHN renal 103% | CAKI-1 renal 98.5% | A498 renal 127% | CCRF-CEM leukemia 30.7% | MOLT-4 leukemia 97.5%

COc1cc(-c2ccc(-[n+]3nc(-c4ccc([N+](=O)[O-])cc4)nn3-c3ccc([N+](=O)[O-])cc3)c(OC)c2)ccc1-[n+]1nc(-c2ccc([N+](=O)[O-])cc2)nn1-c1ccc([N+](=O)[O-])cc1
inactive: CCRF-CEM leukemia 12.7% | MOLT-4 leukemia 17.9%
active: SK-MEL-2 melanoma 1.62% | SN12C renal 2.95% | UO-31 renal 6.95% | TK-10 renal -9.35% | ACHN renal 9.61% | CAKI-1 renal -9.54% | A498 renal -22.2%

Nc1ccc(C(=O)/C=C/c2ccccc2)cc1
inactive: SK-MEL-2 melanoma 91.6% | SN12C renal 98.4% | UO-31 renal 62.1% | TK-10 renal 85.2% | ACHN renal 105% | CAKI-1 renal 98.5% | A498 renal 101% | CCRF-CEM leukemia 58.7% | MOLT-4 leukemia 75.4%

OC(c1cc(-c2ccc(Cl)cc2)nc2c(Cl)cccc12)C1CCCCN1 (stereo not given)
active: SK-MEL-2 melanoma -91% | EKVX NSCLC -32.9% | SN12C renal -70.3% | TK-10 renal -75.9% | ACHN renal -65.3% | CAKI-1 renal -72.5% | A498 renal 9.48% | CCRF-CEM leukemia -59.1% | MOLT-4 leukemia -57.5%

Cc1nnc(N/N=C/c2ccc([N+](=O)[O-])o2)[nH]c1=O
inactive: SN12C renal 13.8%
active: SK-MEL-2 melanoma 7.95% | EKVX NSCLC -17.2% | TK-10 renal -10.2% | ACHN renal -50.8% | CAKI-1 renal -23.3% | A498 renal -1.71% | CCRF-CEM leukemia -21.9% | MOLT-4 leukemia 5.88%

CCCCCCCCCCCCCCCc1ccc(C(=O)C[n+]2ccccc2)cc1
inactive: A498 renal 41.1%
active: SK-MEL-2 melanoma -80.9% | EKVX NSCLC -51.6% | SN12C renal -60.7% | ACHN renal -49.3% | CCRF-CEM leukemia -62.1% | MOLT-4 leukemia -76.3%

NCC(=O)NC(CC(=O)O)C(=O)O (stereo not given) (H-Gly-[ξD]-OH)
inactive: SK-MEL-2 melanoma 111% | EKVX NSCLC 94.7% | SN12C renal 99% | ACHN renal 106% | CAKI-1 renal 89.8% | A498 renal 105% | CCRF-CEM leukemia 79.3% | MOLT-4 leukemia 109%

CC(/C=N/NC(N)=S)Cc1ccc(C(C)C)cc1 (stereo not given)
inactive: SK-MEL-2 melanoma 54.4% | EKVX NSCLC 80.5% | SN12C renal 69.8% | TK-10 renal 99.6% | CAKI-1 renal 58.7% | A498 renal 51% | CCRF-CEM leukemia 65.9% | MOLT-4 leukemia 67.7%

CCCCCCCCC(=O)OCCCC(CCC(CCC1CCCO1)OC(=O)CCCCCCCC)OC(=O)CCCCCCCC (stereo not given)
inactive: SK-MEL-2 melanoma 103% | EKVX NSCLC 94.1% | SN12C renal 92.9% | TK-10 renal 87.9% | CAKI-1 renal 93.3% | A498 renal 110% | CCRF-CEM leukemia 87.6% | MOLT-4 leukemia 117%

CCCCC(C=O)(C=C=C(C)C)CC (stereo not given)
inactive: SK-MEL-2 melanoma 111% | SN12C renal 102% | UO-31 renal 93.4% | TK-10 renal 104% | ACHN renal 99.3% | CAKI-1 renal 98.2% | A498 renal 82% | CCRF-CEM leukemia 88.5% | MOLT-4 leukemia 97%

O=C1C=CC(=O)N1c1cc(Cl)c(Cl)cc1Cl
inactive: SK-MEL-2 melanoma 87.2% | SN12C renal 104% | UO-31 renal 76.7% | TK-10 renal 106% | ACHN renal 96% | CAKI-1 renal 103% | A498 renal 105% | CCRF-CEM leukemia 37.5% | MOLT-4 leukemia 95.5%

CCCCCCCCCCCCCCCCSC(=NCC)NCC
inactive: SN12C renal 18.6% | A498 renal 67.4%
active: SK-MEL-2 melanoma -21.6% | UO-31 renal -13.2% | ACHN renal -21.6% | CAKI-1 renal -25.9% | CCRF-CEM leukemia -48.9% | MOLT-4 leukemia -47.7%

Cc1onc(-c2ccccc2)c1C(=O)N/N=C/c1cc(Cl)cc(Cl)c1O
inactive: SK-MEL-2 melanoma 37.7% | SN12C renal 33.1% | ACHN renal 22.1% | A498 renal 81.2% | CCRF-CEM leukemia 21.9% | MOLT-4 leukemia 19.2%
active: UO-31 renal 1.5% | CAKI-1 renal 8.2%
